This is an account of results in PubChem BioAssay (EPA / NIEHS).

Results filed as inconclusive are left out. Activity calls are given as the source filed them. How the source made its calls, unless noted: active means hit-call score of the fitted dose curve at least 0.9, where 1 is the maximum; inactive means score below 0.9.

Experiment [1] is described as follows: ACEA_ER_80hr: ACEA Biosciences xCELLigence Real-Time Cell Analysis on Estrogen Receptor Agonism for Proliferation (AID 2282667; active means hit-call score of the fitted dose curve at least 0.9, where 1 is the maximum). As to conditions: T47D proliferation, impedance (xCELLigence), 80 h. Summed up:
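T-47D cells monitored by electrical impedance (xCELLigence) with compound present throughout; 80 h timepoint, positive-direction fitting versus DMSO. Eight-point 1:4 dilutions from 100 uM final, duplicate plates.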

A short description of experiment [2]: ATG_CRE_CIS: Attagene CIS-FACTORIAL HepG2 Assay for human cAMP Responsive Element (CRE) binding protein 3 (AID 2282926). The settings on record: HepG2 CRE cis-reporter, Attagene multiplexed mRNA; actives raise or lower the signal. Summed up:
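Induced reporter mRNA from a CRE cis element, measured in HepG2 among many multiplexed units at 24 h. Detection used RT-PCR plus capillary electrophoresis of fluorescent fragments; DMSO served as negative control.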

Experiment [3] has as its target CCAAT/enhancer-binding protein beta (Homo sapiens) (UniProt P17676). The experiment is described as follows: ATG_C_EBP_CIS: Attagene CIS-FACTORIAL HepG2 Assay for human CCAAT/Enhancer Binding Protein (C/EBP) beta (AID 2282927). As to conditions: HepG2 Attagene cis-factorial transcription factor reporter; actives raise or lower the signal. Summed up:
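Following a 24 h incubation with test chemical, transfected HepG2 cells yielded RNA whose reporter transcripts were quantified by RT-PCR and fluorescent capillary electrophoresis, with DMSO serving as baseline for bidirectional fitting.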

Experiment [4] is described as follows: ATG_CMV_CIS: Attagene CIS-FACTORIAL HepG2 Assay for human CMV (Internal Marker) (AID 2282928).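 Further: endpoint acts as a background internal control marker rather than a target.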 As to conditions: HepG2 CMV promoter reporter, transcription factor profiling; actives raise or lower the signal. The procedure, abridged:
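24 h chemical treatment, HepG2 with transient multi-reporter transfection; RNA → oligo(dT) RT → PCR → 6-FAM extension → HpaI digest → CE fluorescence. Bidirectional fit, DMSO negative control.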

Experiment [5] in a line: ATG_AP_1_CIS: Attagene CIS-FACTORIAL HepG2 Assay for human Activator Protein 1 (AP-1) (AID 2282931). As to conditions: HepG2 Attagene cis-factorial AP-1 reporter mRNA; actives raise or lower the signal. The procedure, abridged:
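Readout is reporter transcript level from endogenous transcription factor activity, quantified by RT-PCR with fluorescent primer extension and capillary electrophoresis. Transiently transfected HepG2 cells, 24 h exposure. Curves fitted both directions versus DMSO.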

Experiment [6] can be described thus: ATG_AP_2_CIS: Attagene CIS-FACTORIAL HepG2 Assay for human Activator Protein 2 (AP-2) (AID 2282932). As to conditions: HepG2 AP-2 cis-reporter, Attagene transcription factor profiling; actives raise or lower the signal. Summed up:
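Assay in transfected HepG2 with promoter-regulated reporters, 24 h incubation after dosing. Signal is reporter mRNA fluorescence (RT-PCR, capillary electrophoresis), analysed for both increases and decreases relative to DMSO controls.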

A short description of experiment [7]: ATG_BRE_CIS: Attagene CIS-FACTORIAL HepG2 Assay for human Bone Morphogenetic Protein (BMP) Response Element (BRE) (AID 2282933). The settings on record: HepG2 BMP response element reporter, Attagene transcription factor profiling; actives raise or lower the signal. The procedure, abridged:
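Read-out: reporter mRNA induction quantified by RT-PCR and capillary electrophoresis after 24 h chemical exposure of transfected HepG2 cells. Endogenous factor activity on the BMP response element; gain or loss fitted against DMSO baseline.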

The target of experiment [8] is Retinoic acid receptor alpha (Homo sapiens) (UniProt P10276). Kind of experiment: ATG_DR5_RAR_CIS: Attagene CIS-FACTORIAL HepG2 Assay for human Retinoic Acid Receptor Alpha (RARE), DR5 submotif (AID 2282934).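 On AC50: reporter responds to endogenous RAR alpha beta and gamma in HepG2 not RARA alone.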 As to conditions: HepG2 Attagene cis-factorial RARE DR5 reporter, mRNA; actives raise or lower the signal. The procedure, abridged: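 Endpoint fitted in both directions relative to DMSO as negative control. It reflects DR5 cis-element reporter mRNA induction in transiently transfected HepG2 cells, measured 24 h after dosing through RT-PCR and fluorescent capillary electrophoresis.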
Sequence of Retinoic acid receptor alpha (Homo sapiens) (P10276 whole entry, looked up): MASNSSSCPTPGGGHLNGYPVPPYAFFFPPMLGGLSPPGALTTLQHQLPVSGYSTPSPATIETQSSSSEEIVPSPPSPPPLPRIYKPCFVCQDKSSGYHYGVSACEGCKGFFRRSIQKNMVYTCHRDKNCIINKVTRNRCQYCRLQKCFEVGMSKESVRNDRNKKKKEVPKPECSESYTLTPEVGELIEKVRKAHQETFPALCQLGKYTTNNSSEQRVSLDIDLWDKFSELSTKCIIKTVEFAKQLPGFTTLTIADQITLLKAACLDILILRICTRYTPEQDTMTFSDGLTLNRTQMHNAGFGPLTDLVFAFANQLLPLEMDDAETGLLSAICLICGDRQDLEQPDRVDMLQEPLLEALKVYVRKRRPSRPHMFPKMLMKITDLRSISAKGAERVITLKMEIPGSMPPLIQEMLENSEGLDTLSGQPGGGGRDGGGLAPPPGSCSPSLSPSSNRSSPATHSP

Experiment [9] has as its target Transcription factor E2F1 (Homo sapiens) (UniProt Q01094). Kind of experiment: ATG_E2F_CIS: Attagene CIS-FACTORIAL HepG2 Assay for human E2F Transcription Factor 1 (AID 2282935). The settings on record: HepG2 Attagene cis-reporter, E2F reporter RNA transcripts; actives raise or lower the signal. The procedure, abridged:
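In this cis-factorial format, endogenous factor activity drives transfected reporters in HepG2; transcripts collected at 24 h are quantified by fluorescence after RT-PCR and capillary separation.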

A short description of experiment [10]: ATG_E_Box_CIS: Attagene CIS-FACTORIAL HepG2 Assay for human Enhancer Box (E-box) (AID 2282936). As to conditions: HepG2 E-box cis-reporter transcription, actives raise or lower the signal. Summed up: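 Measured 24 h post-dosing in HepG2 cells transfected with multiple cis-regulated reporter units, signal being reporter mRNA induction detected by fluorescent RT-PCR with capillary electrophoresis; gain or loss fitted against DMSO.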

Experiment [11] is described as follows: ATG_M_61_CIS: Attagene CIS-FACTORIAL HepG2 Assay for M61 Transcription Factor (Internal Marker) (AID 2282937). The settings on record: HepG2 Attagene CIS-FACTORIAL M61 internal marker reporter; actives raise or lower the signal. The procedure, abridged: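 Readout is reporter mRNA by RT-PCR, fluorescent primer extension and capillary electrophoresis, with gain or loss fitted relative to DMSO. Transfected HepG2 cells carrying endogenous-TF-driven cis reporters were exposed to chemicals for 24 hours.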

The nature of experiment [12]: ATG_EGR_CIS: Attagene CIS-FACTORIAL HepG2 Assay for human Early Growth Response 1 (EGR1) (AID 2282938). As to conditions: HepG2 Attagene CIS-FACTORIAL EGR reporter mRNA; actives raise or lower the signal. Summed up: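 After 24 h compound exposure, RNA from reporter-transfected HepG2 cells was reverse-transcribed, PCR-amplified, fluorescently labelled and resolved by capillary electrophoresis. EGR1 reporter transcript changes, up or down, were fitted against DMSO, reflecting endogenous transcription-factor activity.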

The nature of experiment [13]: ATG_ERE_CIS: Attagene CIS-FACTORIAL HepG2 Assay for Estrogen Response Element (ERE) (AID 2282940). As to conditions: HepG2 ERE cis-reporter, Attagene RNA transcript; actives raise or lower the signal. Summed up: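 Readout: reporter mRNA induction by RT-PCR, FAM-labelled primer extension, HpaI digestion and capillary electrophoresis, 24 h after dosing transfected HepG2 cells. Endogenous transcription factors act on cis-element-regulated reporters. Gain or loss fitted against DMSO.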

Experiment [14] can be described thus: ATG_Ets_CIS: Attagene CIS-FACTORIAL HepG2 Assay for human Erythroblast Transformation Specific (ETS) (AID 2282941). The settings on record: HepG2 ETS cis-reporter transcription, actives raise or lower the signal. Summed up:
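Cis-regulated reporter mRNA induction in HepG2 (transient transfection), 24 h exposure, RT-PCR plus capillary electrophoresis detection; DMSO serves as negative control and baseline.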

For experiment [15], the target named is Hepatocyte nuclear factor 3-beta (Homo sapiens) (UniProt Q9Y261). Kind of experiment: ATG_FoxA2_CIS: Attagene CIS-FACTORIAL HepG2 Assay for human Forkhead box A2 (FOXA2) (AID 2282942). The settings on record: HepG2 cis-reporter transcription factor activity, 24 h; actives raise or lower the signal. The procedure, abridged:
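Endogenous transcription factor activity is captured via cis-element-driven reporter transcripts in transfected HepG2. Total RNA taken at 24 h post-dosing; labelled RT-PCR products resolved by capillary electrophoresis. Gain or loss fitted versus DMSO.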

The nature of experiment [16]: ATG_FoxO_CIS: Attagene CIS-FACTORIAL HepG2 Assay for human Forkhead box O (FoxO) (AID 2282943). The settings on record: HepG2 Attagene cis-reporter, FoxO element, mRNA; actives raise or lower the signal. Summed up:
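Values reflect reporter mRNA induction or loss in HepG2 cells 24 h post-dosing, fitted bidirectionally with DMSO as negative control and baseline. Detection used RT-PCR and fluorescence capillary electrophoresis.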

Experiment [17] has as its target Aryl hydrocarbon receptor (Homo sapiens) (UniProt P35869). Kind of experiment: ATG_Ahr_CIS: Attagene CIS-FACTORIAL HepG2 Assay for human Aryl Hydrocarbon Receptor (Ahr) (AID 2282930). As to conditions: HepG2 AhR cis-factorial reporter transcription; actives raise or lower the signal. The procedure, abridged:
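Values derive from bidirectional fitting against DMSO negative control. Underlying signal: cis-element reporter mRNA in transiently transfected HepG2, harvested 24 h post-dose and measured by RT-PCR plus capillary electrophoresis.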

Experiment [18] can be described thus: ATG_M_19_CIS: Attagene CIS-FACTORIAL HepG2 Assay for M19 Transcription Factor (Internal Marker) (AID 2282939). As to conditions: HepG2 Attagene CIS-FACTORIAL M19 internal marker reporter; actives raise or lower the signal. The procedure, abridged:
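Readout: fluorescent reporter-transcript fragments by capillary electrophoresis after RT-PCR. Human HepG2 liver cells carried transfected MRTU constructs reporting endogenous transcription-factor activity; exposure 24 h. Gain or loss of signal fitted relative to DMSO.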

Experiment [19] is described as follows: ATG_GATA_CIS: Attagene CIS-FACTORIAL HepG2 Assay for human GATA Binding Protein (AID 2282944). As to conditions: HepG2 GATA cis-element reporter, Attagene multiplex mRNA; actives raise or lower the signal. The procedure, abridged:
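Read-out: fluorescent reporter mRNA fragments resolved by capillary electrophoresis after RT-PCR. Human liver HepG2 cells carried transiently transfected cis-regulated reporter constructs; chemicals incubated 24 h; gain or loss of signal fitted relative to DMSO.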

Experiment [20] in a line: ATG_DR4_LXR_CIS: Attagene CIS-FACTORIAL HepG2 Assay for human Liver X Receptor (LXR), DR4 submotif (AID 2282929). As to conditions: HepG2 Attagene DR4 cis-reporter, mRNA transcription; actives raise or lower the signal. The procedure, abridged: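 The endpoint is DR4-element-driven reporter transcripts after 24 h chemical exposure of transfected HepG2 cells. These were measured via RT-PCR and capillary electrophoresis, and gain or loss of signal was fitted relative to DMSO controls.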

Sequence of CCAAT/enhancer-binding protein beta (Homo sapiens) (P17676 whole entry, looked up): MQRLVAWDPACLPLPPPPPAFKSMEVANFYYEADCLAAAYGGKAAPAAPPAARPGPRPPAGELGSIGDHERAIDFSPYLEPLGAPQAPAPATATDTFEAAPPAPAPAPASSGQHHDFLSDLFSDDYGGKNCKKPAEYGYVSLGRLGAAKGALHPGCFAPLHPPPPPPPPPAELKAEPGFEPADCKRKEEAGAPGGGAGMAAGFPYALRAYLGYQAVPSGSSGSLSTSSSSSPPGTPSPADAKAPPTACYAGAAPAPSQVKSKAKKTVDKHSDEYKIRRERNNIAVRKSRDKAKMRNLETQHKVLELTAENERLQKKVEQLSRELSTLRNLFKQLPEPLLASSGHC
Sequence of Transcription factor E2F1 (Homo sapiens) (Q01094 whole entry, looked up): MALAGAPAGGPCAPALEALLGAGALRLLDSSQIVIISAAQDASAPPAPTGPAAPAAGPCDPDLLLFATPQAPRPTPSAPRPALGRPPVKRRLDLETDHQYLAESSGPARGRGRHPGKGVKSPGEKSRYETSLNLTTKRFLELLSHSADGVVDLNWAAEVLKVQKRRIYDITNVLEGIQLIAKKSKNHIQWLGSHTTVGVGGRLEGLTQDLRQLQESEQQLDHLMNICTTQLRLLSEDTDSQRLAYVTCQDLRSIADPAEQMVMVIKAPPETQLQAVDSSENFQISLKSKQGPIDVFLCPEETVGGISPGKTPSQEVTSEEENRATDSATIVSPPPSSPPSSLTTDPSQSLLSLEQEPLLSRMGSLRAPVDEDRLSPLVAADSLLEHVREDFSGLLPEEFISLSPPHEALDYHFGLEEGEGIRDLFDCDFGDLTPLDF
Sequence of Hepatocyte nuclear factor 3-beta (Homo sapiens) (Q9Y261 whole entry, looked up): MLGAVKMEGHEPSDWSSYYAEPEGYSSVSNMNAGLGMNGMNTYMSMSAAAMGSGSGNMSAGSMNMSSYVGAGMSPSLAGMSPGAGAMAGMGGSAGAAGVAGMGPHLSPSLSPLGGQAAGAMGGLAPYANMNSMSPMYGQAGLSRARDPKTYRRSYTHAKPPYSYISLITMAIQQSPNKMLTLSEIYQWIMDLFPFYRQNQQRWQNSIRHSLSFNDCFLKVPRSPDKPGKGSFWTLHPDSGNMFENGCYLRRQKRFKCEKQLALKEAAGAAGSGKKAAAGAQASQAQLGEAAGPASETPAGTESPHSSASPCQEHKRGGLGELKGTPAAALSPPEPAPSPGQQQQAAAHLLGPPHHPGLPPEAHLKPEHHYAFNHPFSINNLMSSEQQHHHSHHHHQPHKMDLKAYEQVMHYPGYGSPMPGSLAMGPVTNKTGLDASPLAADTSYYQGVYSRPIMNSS
Sequence of Aryl hydrocarbon receptor (Homo sapiens) (P35869 whole entry, looked up): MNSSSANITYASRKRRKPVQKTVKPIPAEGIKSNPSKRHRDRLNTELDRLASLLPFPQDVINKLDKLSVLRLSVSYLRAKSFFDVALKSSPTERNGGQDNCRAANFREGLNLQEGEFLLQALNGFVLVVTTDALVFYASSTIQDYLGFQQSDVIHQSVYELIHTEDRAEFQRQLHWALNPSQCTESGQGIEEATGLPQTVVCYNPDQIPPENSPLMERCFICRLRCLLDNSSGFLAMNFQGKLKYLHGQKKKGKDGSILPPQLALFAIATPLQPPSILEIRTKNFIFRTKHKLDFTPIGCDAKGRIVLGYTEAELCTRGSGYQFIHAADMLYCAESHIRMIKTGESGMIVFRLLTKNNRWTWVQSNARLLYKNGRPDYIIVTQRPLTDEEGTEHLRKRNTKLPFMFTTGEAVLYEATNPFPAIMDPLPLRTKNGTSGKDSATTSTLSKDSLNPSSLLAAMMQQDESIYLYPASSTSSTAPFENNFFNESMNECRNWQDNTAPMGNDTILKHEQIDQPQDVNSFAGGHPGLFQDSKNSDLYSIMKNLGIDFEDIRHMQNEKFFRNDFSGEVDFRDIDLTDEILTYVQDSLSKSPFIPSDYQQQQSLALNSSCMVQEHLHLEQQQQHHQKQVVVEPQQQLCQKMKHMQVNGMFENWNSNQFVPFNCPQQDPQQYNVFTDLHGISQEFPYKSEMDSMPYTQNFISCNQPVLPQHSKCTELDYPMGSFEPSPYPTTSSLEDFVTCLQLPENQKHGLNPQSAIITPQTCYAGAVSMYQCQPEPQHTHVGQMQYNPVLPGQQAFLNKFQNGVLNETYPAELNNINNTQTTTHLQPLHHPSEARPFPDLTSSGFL

With `NC(=O)C(F)(F)C(F)(F)C(F)(F)C(F)F`, the result in [1], in experiment [2], in experiment [3], in experiment [4], in [5] and in experiment [6] was inactive. For the same compound, the result in experiment [7], in experiment [8], in experiment [9], in experiment [10], in experiment [11] and in experiment [12] was inactive. The call in experiment [13], in experiment [14], in [15] and in experiment [16] was inactive.
In the case of `C=CC(=O)OCC(F)(F)C(F)(F)C(F)(F)C(F)(F)C(F)(F)C(F)(F)C(F)(F)C(F)F`, the result in experiment [1], in [2], in experiment [3], in experiment [4], in [17] and in [6] was inactive. For the same compound, the outcome in experiment [7], in experiment [9], in [10], in experiment [11], in [12] and in [18] was inactive. For the same compound, the call in experiment [14], in [15], in experiment [16] and in experiment [19] was inactive. The half-maximal activity concentration (AC50) (commonly the midpoint of the concentration-response curve, whichever way the signal moves) is 36.9 µM (active) in [8] and 5.14 µM (active) in experiment [13].
As for `OC(O)C(F)(F)C(F)(F)F`, the call in experiment [1], in experiment [2], in experiment [3], in experiment [17], in [6] and in experiment [7] was inactive. In addition, the result in [8], in experiment [9], in experiment [10], in experiment [11], in [12] and in experiment [18] was inactive. The compound was called inactive in experiment [13], in [14], in experiment [15], in experiment [16] and in experiment [19]. Moreover, in experiment [4], the AC50 was 117 µM (active).
Consider `CC(C)CCCC(C)CCO` (stereo not drawn), for which the result in experiment [1], in experiment [2], in experiment [3], in experiment [4], in experiment [20] and in experiment [5] was inactive. For the same compound, the outcome in [7], in experiment [8], in [9], in [10], in experiment [12] and in experiment [18] was inactive. Besides, the call in experiment [13], in experiment [14], in experiment [15] and in [16] was inactive.
